Assay outcomes: PubChem BioAssay, Johns Hopkins Ion Channel Center
KCNQ2 inh = inhibitors of rat KCNQ2 potassium channel | CHO-K1 KCNQ2, FluxOR thallium flux, 20 min; active compounds read low | B-score at 10 µM | hit rate 1.1% among 310,000 | AID 2156;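 active = fluorescence ratio B-score at most minus 3 library SDs, with starting brightness B-score within 2 library SDs, cut at about -5.5 in these data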
KCNQ2 pot = potentiators of rat KCNQ2 potassium channel | O88943 | CHO-K1 KCNQ2, FluxOR thallium flux fluorescence; active compounds read high | B-score at 10 µM | hit rate 0.54% among 310,000 | AID 2239;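 active = fluorescence ratio B-score at least 3 SD of library B-scores, with initial fluorescence B-score within 3 of them, cut at about 5.3 in these data; same plate scores as AID 2156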;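 also: B-score of peak minus minimum over baseline fluorescence ratio after K+ and Tl+ stimulus; positive B-score means potentiation of KCNQ2 with more thallium influx and brighter signal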
* hit, by the source's call; i = inactive; nt = no result shown. Only some compounds are listed: those with a hit (about 1.6% of all), similar ones and a draw of the others.

SMILES | KCNQ2 inh | KCNQ2 pot
CCOc1ccc(-c2n[nH]c(=S)c3ccccc23)cc1 | i | 0.04
O=Cc1ccc(O)c2ncccc12 | i | 7.17*
COCCNc1c(-c2ccc(OC)cc2)nc2ccc(Cl)cn12 | i | nt
CCOc1ncccc1C(=O)Nc1ccc2nc(C)sc2c1 | i | 0.2
COc1ccccc1NS(=O)(=O)c1ccc(C)c(C(=O)NCCCN2CCCC2=O)c1 | i | nt
Cc1nc2nc(SCc3ccccc3)[nH]n2c(=O)c1C | i | nt
Nc1nnc(SCC(=O)c2ccccc2)s1 | i | 0.86
CCOC(=O)CCNC(=O)Nc1cc2nc(C)n(Cc3cccc(Cl)c3)c2nc1C | i | nt
CNS(=O)(=O)c1cccc(C(=O)OCC(=O)/C=C2/N(C)c3ccccc3C2(C)C)c1 | i | 1.33
COc1ccc(CNc2ccccc2)cc1Br | i | nt
Oc1ccccc1CNc1cccc2cccnc12 | i | nt
O=C(O)C(Cc1c[nH]c2ccccc12)NS(=O)(=O)c1ccc(Cl)cc1 (stereo not drawn) | -7.32* | -7.32
Cc1cccc(-c2oc3ccccc3c2C#CCCO)c1 | i | nt
CC(=O)c1cccc(N2C(=NC(=O)C3CCCCC3)SC3CS(=O)(=O)CC32)c1 (stereo not drawn) | i | nt
COCCN(C(=O)CC1C(=O)NCCN1CC(c1ccccc1)c1ccccc1)C(C)C (stereo not drawn) | i | nt
COc1ccc(CNC(=O)CN=C2NC(=O)C(c3ccccc3)(c3ccccc3)N2)cc1 | -6.09* | -6.09
Cc1c(C(=O)N(C)Cc2cccc(F)c2)oc2c(Cl)cccc12 | -7.65* | -7.65
O=C(CSCc1ccccc1Br)N/N=C/c1ccccc1C(=O)O | i | nt
CC(OC(=O)CNC(=O)c1ccc(Cl)cc1)C(=O)NC1CCCCC1C (stereo not drawn) | i | 1.95
Cc1ccc(-n2nnnc2SCC(=O)NC2CCCc3ccccc32)c(C)c1 (stereo not drawn) | -6.48* | -6.48
Cc1nn(C(C)C(=O)NC2CCCCCC2)c(=O)c2nn(-c3ccccc3)c(C)c12 (stereo not drawn) | i | 0.7
COc1ccccc1N(C(=O)c1ccco1)C(C(=O)NC1CCCC1)c1ccc(N2CCOCC2)cc1 (stereo not drawn) | i | nt
CCOC(=O)N1CCN(C(=O)c2cc3n(n2)C(C(F)(F)F)CC(c2ccc4c(c2)OCO4)N3)CC1 (stereo not drawn) | i | nt
CCOC(=O)CCNC(=O)N1CCCC(N2CCN(c3ccc(OC)cc3)CC2)C1 (stereo not drawn) | i | nt
Cc1ccc2c(c1)N(C(=O)CCC(=O)NCc1ccccc1)CC(C)O2 (stereo not drawn) | i | nt
SMILES | KCNQ2 inh | KCNQ2 pot
CCCN(CC(=O)Nc1ccccc1C)C(=O)C1CCN(c2ncnc3sc(C)c(C)c23)CC1 | -6.85* | -6.85
CCCCN(CC)CCCNC(=S)Nc1ccc2nc3n(c(=O)c2c1)CCCCC3 | i | 0.93
CC(=O)c1ccc(OCC(=O)Nc2ccccc2C(=O)NC2CC2)cc1 | i | 0.05
COc1ccc(CN(C(=O)c2ccco2)c2ccccc2)cc1 | i | 0.07
COc1cccc(NC(=O)CSc2nc3c(sc4ccccc43)c(=O)n2CCCN2CCCC2)c1 | -6.67* | -6.67
CC(=O)N1c2ccc(S(=O)(=O)NCC3CCC(C(=O)NC4CCCCC4C)CC3)cc2CC1C (stereo not drawn) | i | nt
CC(Oc1cccc(Cl)c1)C(=O)Nc1ccccc1C(=O)N1CCCCC1 (stereo not drawn) | i | nt
O=[N+]([O-])c1ccc(S(=O)(=O)c2cccc(C(F)(F)F)c2)nc1 | i | nt
O=C(NCc1ccccc1Cl)c1cc(=O)[nH]c2ccccc12 | i | nt
CCOc1ccccc1NC(=O)C(NCC1CCCCC1)c1ccccc1 (stereo not drawn) | -5.78* | -5.78
Cc1ccc(C(=O)N/C(=C\c2cccs2)c2nc3ccccc3[nH]2)cc1 | i | nt
COc1ccc(-c2nc(C(=O)NCC3CCCO3)cc3c2[nH]c2ccccc23)cc1 (stereo not drawn) | i | nt
O=C(NC1CCCc2ccccc21)C12CC3CC(CC(O)(C3)C1)C2 (stereo not drawn) | i | 0.3
CC(=O)N(CCC1(c2ccc(C)cc2)CCOC(C(C)C)C1)Cc1ccco1 (stereo not drawn) | -6.01* | -6.01
COc1cc(C)c(C)cc1S(=O)(=O)n1c(C)nc2ccccc21 | i | nt
COc1ccc(/C=C2\SC(=O)NC2=S)cc1OC | i | 5.9*
CC1CCN(S(=O)(=O)c2ccc(NC(=O)C3CSC4(C)CCC(=O)N34)cc2)CC1 (stereo not drawn) | i | 0.07
O=C(/C=C/c1ccccc1)C1C(=O)c2ccccc2C1=O | i | 5.77*
CC1CCCCC1NC(=O)C1CCN(S(=O)(=O)c2cccc3nonc23)CC1 (stereo not drawn) | i | 0.25
O=C(OCC#CCSc1nnc(-c2cccc3ccccc23)o1)c1cccs1 | -5.79* | -5.79
CCCCCc1c2c(cc(O)c1C(=O)O)OC(=O)c1c(cc(OC)cc1C(=O)CCCC)O2 | -6.67* | -6.67
COC(=O)C1CCCN1C(=O)COc1ccc(Br)cc1Cl (stereo not drawn) | i | 6.63*
CCc1cccc(NC(=O)CCCn2nc(C)c3c(C)n(-c4ccccc4)nc3c2=O)c1 | i | nt
CCN1CCN(c2ccc(S(=O)(=O)N3CCOCC3)cc2NC(=O)CCC(C)C)CC1 | i | 1.18
O=C(Nc1cccc(C(F)(F)F)c1)Oc1ccc(Cl)c2cccnc12 | i | 5.68*
SMILES | KCNQ2 inh | KCNQ2 pot
Cc1sc2nc(C(C)C)nc(SCC(=O)N3CCN(C(=O)c4ccco4)CC3)c2c1C | i | 13*
COc1ccc(CCC(=O)N2CCN(c3ccccc3)CC2)cc1OC | i | 0.07
COc1ccc(C(=O)N(CCc2ccccc2)Cc2ccccc2)c(OC)n1 | -7.72* | -7.72
CC(C(=O)NCCS(=O)(=O)c1ccc(Br)cc1)S(=O)(=O)c1ccc(Cl)cc1 (stereo not drawn) | i | nt
Cc1cc(OCC(=O)NNC(=S)NCC2CCCO2)cc(C)c1Cl (stereo not drawn) | i | nt
O=C(NCc1ccc2c(c1)OCO2)C1CCN(S(=O)(=O)c2ccc(Br)s2)CC1 | i | 17.4*
O=S(=O)(c1ccc2nc(Nc3ccccc3)ccc2c1)N1CCCCC1 | i | nt
COc1ccc(OC)c(CCNC(=O)Cn2sc3nc(C)cc(C)c3c2=O)c1 | -9.32* | -9.32
O=C1C(=O)N(C2CCCC2)C(=O)N1Cc1c(F)cccc1Cl | i | nt
CCCCN(C(=O)c1ccc(C)c(S(=O)(=O)N2CCOCC2)c1)c1c(N)n(CCCC)c(=O)[nH]c1=O | i | nt
COc1ccc(OC)c(C(=O)NC(CC(N)=O)c2ccc(N3CCC(Cc4ccccc4)CC3)c([N+](=O)[O-])c2)c1 (stereo not drawn) | i | nt
Cc1cc(C)c(C(=O)COC(=O)[C@H](C)Nc2ccc(C(F)(F)F)cc2[N+](=O)[O-])c(C)c1 | -6.24* | -6.24
O=C(N/N=C/c1c[nH]c2ccccc12)c1sc2ccccc2c1Cl | i | nt
Cc1ccc2nc(N/N=C/c3ccccc3C#N)nc(-c3ccccc3)c2c1 | -6.03* | -6.03
OCc1ccc(O)c2ncccc12 | i | nt
COc1ccc(-c2csc(NC(C)c3nc4cc(C(F)(F)F)ccc4n3CCOCCO)n2)cc1 (stereo not drawn) | i | nt
CCc1ccc2c(c1)C1(NN=C(c3cccc4ccccc34)S1)C(=O)N2 (stereo not drawn) | -14.4* | -14.4
Cc1ccccc1C(=O)Nc1ccc(S(=O)(=O)N2CCCC2)cc1 | i | nt
CC(C)=CCc1c(-c2ccc(O)cc2O)oc2cc3c(c(O)c2c1=O)C=CC(C)(C)O3 | i | nt
Cc1oc2cc3oc(=O)c(CCC(=O)NCCCN4CCOCC4)c(C)c3cc2c1C | i | 1.26
COc1ccc(NC(=O)C(=O)NNC(=O)COc2ccc(OC)cc2)cc1 | i | 1.84
